Reference: PubChem BioAssay AID624136 (Broad Institute, 2012)
About 75 (0.4%) of roughly 17,000 compounds were called active.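 How the source made its calls: active means compounds whose four printed spots each glow above background more than chance allows, each with a p-value under 7%; inactive means the rest.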 The entries come from a sample that favours actives as a whole.

System: mutant tumor protein p53 (GST-tagged), Homo sapiens
Assay: small molecules binding GST-tagged mutant p53 – biochemical, small molecule microarray, anti-GST fluorescence, primary screen (AID 624136)

outcome, inactive:
C[C@@H]1CN([C@H](C)CO)C(=O)c2cc(NC(=O)NC3CCCCC3)ccc2O[C@H]1CN(C)C(=O)Nc1ccccc1, COc1ccc(S(=O)(=O)N(C)C[C@@H]2Oc3ccc(NC(=O)CCC(F)(F)F)cc3C(=O)N([C@@H](C)CO)C[C@@H]2C)cc1, C=CC(C)(O)CCC1(C)C2=C(C(OC(C)=O)C(OC(C)=O)C1C)C(C)(C)CCC2 (configuration not stated), C[C@@H]1CN([C@H](C)CO)C(=O)CCCn2cc(nn2)CO[C@@H]1CN(C)C(=O)c1ccc2ccn(C)c2c1, Cc1cc(C)cc(N2C(=O)CSC2c2cccc([N+](=O)[O-])c2)c1 (configuration not stated), C[C@H](CO)N1C[C@H](C)[C@H](CN(C)C(=O)c2ccccc2)OCCCC[C@H](C)Oc2ccc(NS(C)(=O)=O)cc2C1=O, CO[C@H]1C(=O)c2c(O)c(CC=C(C)C)c(O)c(CC=C(C)C)c2O[C@@H]1c1ccc(O)cc1, CC(C)NC(=O)Nc1ccc2c(c1)CC(=O)N([C@@H](C)CO)C[C@@H](C)[C@@H](CN(C)S(=O)(=O)c1ccccc1)O2, C[C@H](CO)N1C[C@H](C)[C@H](CN(C)Cc2ccccc2)OCCCC[C@H](C)Oc2ccc(NC(=O)CCC(F)(F)F)cc2C1=O, CCN1CCN(S(=O)(=O)c2cc(OCC(N)=O)c(C)cc2Cl)CC1, O=C1O[C@@H](c2ccccc2)[C@@H](c2ccccc2)N2[C@@H](c3ccccc3OCCO)[C@]3(C(=O)Nc4ccc(C#CC5(O)CCCCCC5)cc43)[C@@H](C(=O)N3CCCCCCC3)[C@H]12, C[C@H]1CCCCO[C@H](CN(C)C(=O)Nc2ccccc2)[C@@H](C)CN([C@@H](C)CO)C(=O)c2cc(NC(=O)CCC(F)(F)F)ccc2O1, CC(C)NC(=O)Nc1ccc2c(c1)C(=O)N([C@@H](C)CO)C[C@H](C)[C@@H](CN(C)C(=O)Nc1ccc(F)cc1)OCCCC[C@H](C)O2, C[C@H](CO)N1C[C@H](C)[C@H](CN(C)S(=O)(=O)c2cn(C)cn2)Oc2c(NC(=O)c3ccncc3)cccc2C1=O, COc1ccc(C)cc1NC(=O)CSc1nc(SC)ns1, Cn1nnnc1SCC(=O)Nc1cccc(NC(=O)C23CC4CC(CC(C4)C2)C3)c1, C[C@@H]1CCCCO[C@H](CN(C)C(=O)NC2CCCCC2)[C@H](C)CN([C@@H](C)CO)C(=O)c2cc(NC(=O)C3CCCCC3)ccc2O1, O=C(C1=C[C@H](c2ccc(C(F)(F)F)cc2)C[C@H](OCc2ccc(CO)cc2)O1)N1CCN(Cc2ccccc2)CC1, C[C@H](CO)N1C[C@H](C)[C@@H](CN(C)C(=O)NC2CCCCC2)Oc2ccc(NC(=O)c3ccncc3)cc2CC1=O, C[C@@H]1CCCCO[C@H](CN(C)Cc2ccccc2)[C@@H](C)CN([C@H](C)CO)C(=O)c2cc(NS(C)(=O)=O)ccc2O1, Cc1noc(C)c1NC(=O)N(C)C[C@H]1Oc2ccc(N(C)C)cc2CC(=O)N([C@H](C)CO)C[C@H]1C, C[C@H](CO)N1C[C@H](C)[C@@H](CN(C)C(=O)Nc2ccccc2)Oc2ccc(NC(=O)C3CC3)cc2CC1=O, COC(=O)C1=CO[C@@H](O[C@@H]2O[C@H](CO)[C@@H](O)[C@H](O)[C@H]2O)[C@@H]2[C@@](C)(O)[C@@H](OC(=O)/C=C/c3ccc(OC)c(OC)c3)C[C@]12O, COc1ccc(CN(C)C[C@H]2Oc3c(NC(=O)c4ccncc4)cccc3C(=O)N([C@H](C)CO)C[C@@H]2C)cc1, C[C@@H]1CCCCO[C@H](CN(C)C(=O)Nc2ccccc2)[C@H](C)CN([C@H](C)CO)C(=O)c2cc(N(C)C)ccc2O1, C[C@H](CO)N1C[C@H](C)[C@@H](CN(C)C(=O)Nc2ccccc2F)OCc2cn(nn2)CCCC1=O, C[C@H]1CN([C@@H](C)CO)C(=O)c2cccc(NC(=O)Nc3ccc(C(F)(F)F)cc3)c2O[C@H]1CN(C)C(=O)NC1CCCCC1
